# B1: unnamed (peptide)
# chain: NHSRSLFSLPGNQQS
# Biological target: AgAbp1
# Test: SPOT peptide array binding signal intensity (averaged, normalized) (arbitrary units (background-subtracted, floor 0; scale differs between SH3 domains)); higher = stronger binding of the SH3 domain to the peptide
# Protocol: (§1)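 GST-tagged SH3 domains from S. cerevisiae (Sc), A. gossypii (Ag), C. albicans (Ca) and S. pombe (Sp) were incubated at 10 ug/ml overnight at 4 C on cellulose SPOT membranes carrying 292 synthetic 15-mer peptides mined from the S. cerevisiae proteome (cysteines replaced by serines). Binding was detected with anti-GST antibody, HRP secondary and chemiluminescence, quantified with Genespotter, and reported as normalized spot intensities averaged over biological replicates.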
row,Binder,SPOT peptide array binding signal intensity
1,B1,31

# Biological target: AgBbc1
# Test: as above
# Protocol: as §1
row,Binder,SPOT peptide array binding signal intensity
1,B1,21.5

# Biological target: AgBem1-D1
# Test: as above
# Protocol: as §1
row,Binder,SPOT peptide array binding signal intensity
1,B1,96.5

# Biological target: AgBzz1-D1
# Test: as above
# Protocol: as §1
row,Binder,SPOT peptide array binding signal intensity
1,B1,38

# Biological target: AgBzz1-D2
# Test: as above
# Protocol: as §1
row,Binder,SPOT peptide array binding signal intensity
1,B1,20.5

# Biological target: AgCyk3
# Test: as above
# Protocol: as §1
row,Binder,SPOT peptide array binding signal intensity
1,B1,1

# Biological target: AgFus1
# Test: as above
# Protocol: as §1
row,Binder,SPOT peptide array binding signal intensity
1,B1,786

# Biological target: AgHof1
# Test: as above
# Protocol: as §1
row,Binder,SPOT peptide array binding signal intensity
1,B1,58.8

# Biological target: AgHse1
# Test: as above
# Protocol: as §1
row,Binder,SPOT peptide array binding signal intensity
1,B1,2350

# Biological target: AgLsb1
# Test: as above
# Protocol: as §1
row,Binder,SPOT peptide array binding signal intensity
1,B1,246

# Biological target: AgLsb4
# Test: as above
# Protocol: as §1
row,Binder,SPOT peptide array binding signal intensity
1,B1,45

# Biological target: AgMyo5
# Test: as above
# Protocol: as §1
row,Binder,SPOT peptide array binding signal intensity
1,B1,44.5

# Biological target: AgNbp2
# Test: as above
# Protocol: as §1
row,Binder,SPOT peptide array binding signal intensity
1,B1,44

# Biological target: AgRvs167
# Test: as above
# Protocol: as §1
row,Binder,SPOT peptide array binding signal intensity
1,B1,14

# Biological target: AgSho1
# Test: as above
# Protocol: as §1
row,Binder,SPOT peptide array binding signal intensity
1,B1,64

# Biological target: AgSla1-D1-D2
# Test: as above
# Protocol: as §1
row,Binder,SPOT peptide array binding signal intensity
1,B1,58.5

# Biological target: AgSla1-D3
# Test: as above
# Protocol: as §1
row,Binder,SPOT peptide array binding signal intensity
1,B1,13.5

# Biological target: CaAbp1-D1
# Test: as above
# Protocol: as §1
row,Binder,SPOT peptide array binding signal intensity
1,B1,266

# Biological target: CaAbp1-D2
# Test: as above
# Protocol: as §1
row,Binder,SPOT peptide array binding signal intensity
1,B1,430

# Biological target: CaBbc1
# Test: as above
# Protocol: as §1
row,Binder,SPOT peptide array binding signal intensity
1,B1,111

# Biological target: CaBem1-D1
# Test: as above
# Protocol: as §1
row,Binder,SPOT peptide array binding signal intensity
1,B1,27

# Biological target: CaBzz1-D1
# Test: as above
# Protocol: as §1
row,Binder,SPOT peptide array binding signal intensity
1,B1,5.5

# Biological target: CaBzz1-D2
# Test: as above
# Protocol: as §1
row,Binder,SPOT peptide array binding signal intensity
1,B1,31

# Biological target: CaCyk3
# Test: as above
# Protocol: as §1
row,Binder,SPOT peptide array binding signal intensity
1,B1,1.5

# Biological target: CaFus1
# Test: as above
# Protocol: as §1
row,Binder,SPOT peptide array binding signal intensity
1,B1,1930

# Biological target: CaHof1
# Test: as above
# Protocol: as §1
row,Binder,SPOT peptide array binding signal intensity
1,B1,0.25

# Biological target: CaHse1
# Test: as above
# Protocol: as §1
row,Binder,SPOT peptide array binding signal intensity
1,B1,296

# Biological target: CaLsb1
# Test: as above
# Protocol: as §1
row,Binder,SPOT peptide array binding signal intensity
1,B1,2

# Biological target: CaLsb4
# Test: as above
# Protocol: as §1
row,Binder,SPOT peptide array binding signal intensity
1,B1,≤ 0

# Biological target: CaMyo5
# Test: as above
# Protocol: as §1
row,Binder,SPOT peptide array binding signal intensity
1,B1,85.2

# Biological target: CaNbp2
# Test: as above
# Protocol: as §1
row,Binder,SPOT peptide array binding signal intensity
1,B1,358

# Biological target: CaRvs167
# Test: as above
# Protocol: as §1
row,Binder,SPOT peptide array binding signal intensity
1,B1,54.7

# Biological target: CaRvs167-3
# Test: as above
# Protocol: as §1
row,Binder,SPOT peptide array binding signal intensity
1,B1,70.5

# Biological target: CaSho1
# Test: as above
# Protocol: as §1
row,Binder,SPOT peptide array binding signal intensity
1,B1,838

# Biological target: CaSla1-D1-D2
# Test: as above
# Protocol: as §1
row,Binder,SPOT peptide array binding signal intensity
1,B1,25.5

# Biological target: CaSla1-D3
# Test: as above
# Protocol: as §1
row,Binder,SPOT peptide array binding signal intensity
1,B1,23.8

# Biological target: ScAbp1
# Test: as above
# Protocol: as §1
row,Binder,SPOT peptide array binding signal intensity
1,B1,48

# Biological target: ScBbc1
# Test: as above
# Protocol: as §1
row,Binder,SPOT peptide array binding signal intensity
1,B1,0.75

# Biological target: ScBem1-D1
# Test: as above
# Protocol: as §1
row,Binder,SPOT peptide array binding signal intensity
1,B1,6.5

# Biological target: ScBzz1-D1
# Test: as above
# Protocol: as §1
row,Binder,SPOT peptide array binding signal intensity
1,B1,10

# Biological target: ScBzz1-D2
# Test: as above
# Protocol: as §1
row,Binder,SPOT peptide array binding signal intensity
1,B1,10.5

# Biological target: ScCyk3
# Test: as above
# Protocol: as §1
row,Binder,SPOT peptide array binding signal intensity
1,B1,29.5

# Biological target: ScFus1
# Test: as above
# Protocol: as §1
row,Binder,SPOT peptide array binding signal intensity
1,B1,595

# Biological target: ScHof1
# Test: as above
# Protocol: as §1
row,Binder,SPOT peptide array binding signal intensity
1,B1,3.5

# Biological target: ScHse1
# Test: as above
# Protocol: as §1
row,Binder,SPOT peptide array binding signal intensity
1,B1,2940

# Biological target: ScLsb1
# Test: as above
# Protocol: as §1
row,Binder,SPOT peptide array binding signal intensity
1,B1,2.75

# Biological target: ScLsb2
# Test: as above
# Protocol: as §1
row,Binder,SPOT peptide array binding signal intensity
1,B1,7

# Biological target: ScLsb3
# Test: as above
# Protocol: as §1
row,Binder,SPOT peptide array binding signal intensity
1,B1,4

# Biological target: ScLsb4
# Test: as above
# Protocol: as §1
row,Binder,SPOT peptide array binding signal intensity
1,B1,≤ 0

# Biological target: ScMyo3
# Test: as above
# Protocol: as §1
row,Binder,SPOT peptide array binding signal intensity
1,B1,29.5

# Biological target: ScMyo5
# Test: as above
# Protocol: as §1
row,Binder,SPOT peptide array binding signal intensity
1,B1,67.2

# Biological target: ScNbp2
# Test: as above
# Protocol: as §1
row,Binder,SPOT peptide array binding signal intensity
1,B1,104

# Biological target: ScPex13
# Test: as above
# Protocol: as §1
row,Binder,SPOT peptide array binding signal intensity
1,B1,≤ 0

# Biological target: ScRvs167
# Test: as above
# Protocol: as §1
row,Binder,SPOT peptide array binding signal intensity
1,B1,17

# Biological target: ScSho1
# Test: as above
# Protocol: as §1
row,Binder,SPOT peptide array binding signal intensity
1,B1,1120

# Biological target: ScSla1-D1-D2
# Test: as above
# Protocol: as §1
row,Binder,SPOT peptide array binding signal intensity
1,B1,90.5

# Biological target: ScSla1-D3
# Test: as above
# Protocol: as §1
row,Binder,SPOT peptide array binding signal intensity
1,B1,2.25

# Biological target: SpAbp1-D1
# Test: as above
# Protocol: as §1
row,Binder,SPOT peptide array binding signal intensity
1,B1,196

# Biological target: SpBbc1
# Test: as above
# Protocol: as §1
row,Binder,SPOT peptide array binding signal intensity
1,B1,5.5

# Biological target: SpBzz1-D1
# Test: as above
# Protocol: as §1
row,Binder,SPOT peptide array binding signal intensity
1,B1,28

# Biological target: SpBzz1-D2
# Test: as above
# Protocol: as §1
row,Binder,SPOT peptide array binding signal intensity
1,B1,2.5

# Biological target: SpCyk3
# Test: as above
# Protocol: as §1
row,Binder,SPOT peptide array binding signal intensity
1,B1,≤ 0

# Biological target: SpHof1
# Test: as above
# Protocol: as §1
row,Binder,SPOT peptide array binding signal intensity
1,B1,176

# Biological target: SpHof1-2
# Test: as above
# Protocol: as §1
row,Binder,SPOT peptide array binding signal intensity
1,B1,10.8

# Biological target: SpHof1-3
# Test: as above
# Protocol: as §1
row,Binder,SPOT peptide array binding signal intensity
1,B1,992

# Biological target: SpHse1
# Test: as above
# Protocol: as §1
row,Binder,SPOT peptide array binding signal intensity
1,B1,1960

# Biological target: SpLsb1
# Test: as above
# Protocol: as §1
row,Binder,SPOT peptide array binding signal intensity
1,B1,27.5

# Biological target: SpLsb4
# Test: as above
# Protocol: as §1
row,Binder,SPOT peptide array binding signal intensity
1,B1,20

# Biological target: SpMyo1
# Test: as above
# Protocol: as §1
row,Binder,SPOT peptide array binding signal intensity
1,B1,72.5

# Biological target: SpNbp2
# Test: as above
# Protocol: as §1
row,Binder,SPOT peptide array binding signal intensity
1,B1,125

# Biological target: SpPex13
# Test: as above
# Protocol: as §1
row,Binder,SPOT peptide array binding signal intensity
1,B1,7

# Biological target: SpRvs167
# Test: as above
# Protocol: as §1
row,Binder,SPOT peptide array binding signal intensity
1,B1,75

# Biological target: SpSla1-D1-D2
# Test: as above
# Protocol: as §1
row,Binder,SPOT peptide array binding signal intensity
1,B1,3

# Biological target: SpSla1-D3
# Test: as above
# Protocol: as §1
row,Binder,SPOT peptide array binding signal intensity
1,B1,13.5

# Reference: the supplement of paper PMC4466140
